About 2,200 (0.71%) of roughly 310,000 compounds showed an effect of 50% or more. The effect is printed as a negative number. Many of the other results were omitted from the sample, so strong results are more common in it than they were.

Chain of human ether-à-go-go-related gene (hERG) potassium channel (Q12809 whole entry, looked up): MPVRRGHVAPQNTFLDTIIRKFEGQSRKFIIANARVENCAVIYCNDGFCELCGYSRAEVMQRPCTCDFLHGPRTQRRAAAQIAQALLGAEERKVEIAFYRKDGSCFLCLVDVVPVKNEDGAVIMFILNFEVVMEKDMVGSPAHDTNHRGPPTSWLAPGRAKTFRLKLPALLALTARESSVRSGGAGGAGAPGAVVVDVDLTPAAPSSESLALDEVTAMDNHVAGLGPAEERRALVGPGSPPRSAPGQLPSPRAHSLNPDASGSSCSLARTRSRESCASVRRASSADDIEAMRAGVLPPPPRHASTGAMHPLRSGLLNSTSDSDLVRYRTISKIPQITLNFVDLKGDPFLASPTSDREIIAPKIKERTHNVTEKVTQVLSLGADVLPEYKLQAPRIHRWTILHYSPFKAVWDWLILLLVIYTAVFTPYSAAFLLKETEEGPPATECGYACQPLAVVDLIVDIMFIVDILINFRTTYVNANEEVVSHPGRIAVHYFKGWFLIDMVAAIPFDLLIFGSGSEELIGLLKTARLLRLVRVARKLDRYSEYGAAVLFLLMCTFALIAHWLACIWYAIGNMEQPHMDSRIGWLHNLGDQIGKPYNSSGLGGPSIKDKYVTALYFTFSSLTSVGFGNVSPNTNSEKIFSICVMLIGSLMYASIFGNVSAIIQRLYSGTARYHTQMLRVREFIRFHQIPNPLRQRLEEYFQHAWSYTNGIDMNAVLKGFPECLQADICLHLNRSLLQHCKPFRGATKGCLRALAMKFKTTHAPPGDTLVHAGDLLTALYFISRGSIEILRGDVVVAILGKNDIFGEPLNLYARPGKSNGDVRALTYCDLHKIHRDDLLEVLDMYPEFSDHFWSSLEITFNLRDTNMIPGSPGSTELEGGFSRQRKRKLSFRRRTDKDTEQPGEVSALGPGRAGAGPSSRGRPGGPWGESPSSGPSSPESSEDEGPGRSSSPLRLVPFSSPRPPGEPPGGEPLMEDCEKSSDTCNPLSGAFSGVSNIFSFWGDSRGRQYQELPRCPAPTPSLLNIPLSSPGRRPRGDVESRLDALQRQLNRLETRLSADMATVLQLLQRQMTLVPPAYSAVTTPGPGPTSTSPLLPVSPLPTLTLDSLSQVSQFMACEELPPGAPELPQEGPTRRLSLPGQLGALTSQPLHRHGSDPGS

For the assay, the target named is human ether-à-go-go-related gene (hERG) potassium channel (human, UniProt Q12809). The assay is described as follows: primary screen, population patch clamp on CHO cells stably expressing hERG; higher = less effect of the substance. Here is the method:
Briefly, Chinese hamster ovary (CHO) cells stably expressing the hERG channel were dislodged from tissue culture flasks and dispensed into PPC plates. […] During the recording, background leak currents were estimated by a 100 ms step to -80 mV from an initial holding potential of -70 mV and subtracted from the subsequent current measurement. The campaign was conducted in two phases using slight differences in recording protocol. In the first phase, the initial voltage pulse used a 100 ms step to -30 mV from a holding potential of -70 mV, a 2 s conditioning step to +25 mV, and a 2 s test step to -30 mV. During the second phase of the screen, the potential during the conditioning step was raised to +45 mV. In both phases of the campaign, a secondary voltage pulse was applied using the same parameters as the second phase initial pulse. The initial and secondary pulses were applied in the absence of compound, and upon application of 1 μM and 10 μM test concentrations. Small molecule effects on hERG current density were quantified by […].
Consider `COc1ccc(Cn2c(C)nc3ccc([N+](=O)[O-])cc3c2=O)cc1`, for which the “hERG current change (%, negative = inhibition) at 1uM” value was 5.96%.
Take `Cn1c(CSCc2ccc(F)cc2)n[nH]c1=S`: the “hERG current change (%, negative = inhibition) at 1uM” value is 13.6%.
Under `NC1=Nc2cccc3cccc1c23` stands 12.8%.
Under `COc1cccc(CC2(CO)CCCN(Cc3cn(C)c4ccccc34)C2)c1` (stereo not drawn) stands -54.8%; under `CN(C)S(=O)(=O)N1CCC(CO)(CCc2ccccc2)CC1`, 12%; under `Cc1cnc(C(=O)OCC(=O)Nc2cc(S(=O)(=O)N3CCCCC3)ccc2Cl)cn1`, 19.4%.
For `Cl.O.O=C(c1ccc(F)cc1)C1CCN(CCn2c(=S)[nH]c3ccccc3c2=O)CC1`, the “hERG current change (%, negative = inhibition) at 1uM” value was -77.7%.
As to `O=S(=O)(NC1CCC(NS(=O)(=O)c2c(F)cccc2F)CC1)c1ccc2c(c1)OCCO2` (stereo not drawn), the “hERG current change (%, negative = inhibition) at 1uM” value is 10.7%.
Regarding `COc1ccc(C(=O)N/N=C/c2cc(Br)ccc2O)cc1OC`, the “hERG current change (%, negative = inhibition) at 1uM” value is on record as 14.7%.
For `Brc1csc(C=Nc2ccc3c(c2)OCCOCCOCCOCCO3)c1`, the “hERG current change (%, negative = inhibition) at 1uM” value is -78.1%.
As for `S=c1[nH]cnc2scc(-c3ccc(Cl)cc3)c12`, the “hERG current change (%, negative = inhibition) at 1uM” value turned out to be 10.5%.
On to `Cc1ccc(-c2cc(C(=O)N3CCN(C4CCS(=O)(=O)C4)CC3)c3ccccc3n2)cc1` (stereo not drawn), for which the “hERG current change (%, negative = inhibition) at 1uM” value amounted to -3.04%.
For `Cc1nc(S(=O)(=O)c2ccc(Cl)cc2)nc2c1CCC2` the value was 0.296%.
As to `N=c1c2c(-c3ccccc3)c(-c3ccccc3)oc2ncn1CCCN1CCOCC1`, the “hERG current change (%, negative = inhibition) at 1uM” value is recorded as -84.5%.
Regarding `COc1ccc(C2c3ccc4ccccc4c3Oc3ncn(CCO)c(=N)c32)cc1` (stereo not drawn), the “hERG current change (%, negative = inhibition) at 1uM” value is reported as -61.7%.
Regarding `CCOC(=O)C1(CCCc2ccccc2)CCN(Cc2nccn2CC)CC1`, the “hERG current change (%, negative = inhibition) at 1uM” value was -45.8%.
On to `COc1ccc(OCC(=O)N/N=C(\C)CC(=O)Nc2ccc(OC)cc2[N+](=O)[O-])cc1`, for which the “hERG current change (%, negative = inhibition) at 1uM” value is given as -61.8%.
Under `COc1ccc(-n2cnnc2SCC(=O)N2CCN(S(=O)(=O)c3ccccc3)CC2)cc1` stands 1.1%; under `C[N+](C)(C)CCN(Cc1ccc(Cl)cc1)c1ccccn1.[I-]`, 6.09%; under `Cc1ccc(-n2ncc3c2CCCC3NC(=O)c2ccoc2)cc1C` (stereo not drawn), -78.5%.
Turning to `O=C(N/C(=C/c1ccccc1)C(=O)N1CCCCC1)c1ccc(Br)o1`, the “hERG current change (%, negative = inhibition) at 1uM” value is recorded as -0.572%.
On to `O=C(c1ccco1)N1CCN(c2ncnc3c2[nH]c2ccc(Cl)cc23)CC1`, for which the “hERG current change (%, negative = inhibition) at 1uM” value is given as -70.1%.
Under `CCOC(=O)C1(CCc2ccccc2)CCN(Cc2ccc(O)cc2)CC1` stands -86.3%.
Under `Cc1cc(C)n(Cc2ccc(NC(=O)c3ccc(COc4ccccc4Br)cc3)cc2)n1` stands -8.42%.
As to `COc1ccc(C(=O)N2CCN(C(C)=O)CC2)cc1S(=O)(=O)N1CCOCC1`, the “hERG current change (%, negative = inhibition) at 1uM” value was found to be 14.4%.
For the compound `O=C(c1ccc(OC2CCN(C/C=C/c3ccccc3)CC2)cc1)N1CCCC1`, the “hERG current change (%, negative = inhibition) at 1uM” value worked out at -27.1%.
Turning to `CCOc1ccc(Br)cc1S(=O)(=O)NC1CC(C)(C)NC(C)(C)C1`, the “hERG current change (%, negative = inhibition) at 1uM” value is recorded as 17%.
Under `O=C(Cn1nc(Br)nc1Br)c1ccccc1` stands 10.2%; under `CCN(CC)c1ccc(NC(=O)CN2CCN(CC(=O)Nc3ccccc3F)CC2)cc1`, -13%.
As to `Cc1cc2[nH]c3c(c[n+](C)c4ccccc34)c2cc1C.[I-]`, the “hERG current change (%, negative = inhibition) at 1uM” value was -75.9%.
For `S=C1NC(c2ccccc2)N2C(=S)NC(c3ccccc3)N12` (stereo not drawn), the “hERG current change (%, negative = inhibition) at 1uM” value stood at 3.38%.
Under `CCn1c(/C=C/N(C)c2ccccc2)[n+](CC)c2ccc(Cl)cc21.[I-]` stands -7.59%.
With `CCN=C(NCC)SC1CC(=O)N(c2ccc(OCC)cc2)C1=O` (stereo not drawn), the “hERG current change (%, negative = inhibition) at 1uM” value was 7.6%.
Turning to `CC1CCc2c(sc3c2C2=NS(=O)(=O)CCN2C=N3)C1` (stereo not drawn), the “hERG current change (%, negative = inhibition) at 1uM” value is given as 15%.
For the compound `COc1ccc(/C=C/CN2CCN(Cc3ccccc3)C(CCO)C2)cc1` (stereo not drawn), the “hERG current change (%, negative = inhibition) at 1uM” value turned out to be -28.9%.
Regarding `COc1ccccc1C(=O)Nc1c2c(nn1-c1cccc(C)c1C)CS(=O)C2` (stereo not drawn), the “hERG current change (%, negative = inhibition) at 1uM” value was -3.22%.
For the compound `Cc1nc2c(n1C1CCCCC1)C(=O)c1ccccc1C2=O`, the “hERG current change (%, negative = inhibition) at 1uM” value stood at 19.1%.
As for `Cc1cccc(CN2CCCC(C(=O)c3ccc(C(F)(F)F)cc3)C2)n1` (stereo not drawn), the “hERG current change (%, negative = inhibition) at 1uM” value stood at -40%.
For `COC(=O)c1nc[nH]c1C(=O)OC` the value was 18.4%.
In the case of `CN(Cc1ccccc1)C(=O)N1CCOCC1`, the “hERG current change (%, negative = inhibition) at 1uM” value is 17.7%.
For `COc1ccc(C(=O)N/C(=C/c2cccs2)C(=O)NCCCn2ccnc2)cc1OC` the value was 0.585%; for `CN1CCN(CC2(O)CCN(S(=O)(=O)c3ccc(Cl)cc3)CC2)CC1`, -9.27%.
For `Cc1ccc(CN2C3=NCCN3c3ccccc32)cc1.Cl` the value was -23.5%; for `CCOc1cc(NC(=S)NCCCN2CCOCC2)c(OCC)cc1NC(=O)c1cccc(F)c1`, -0.782%.
Under `CN(C)c1ccc(/C=N/NC(=O)c2ccc3c(c2)OCO3)cc1` stands 1.12%; under `COc1ccc(CNC(=O)c2cc3c(=O)n4ccccc4nc3n(CC3CCCO3)c2=N)cc1` (stereo not drawn), -80.4%.
Consider `Cc1ccc(CSc2ccc(-c3ccc4c(c3)OCO4)nn2)cc1`, for which the “hERG current change (%, negative = inhibition) at 1uM” value amounted to 12.7%.
Under `O=C1NC(Cc2ccccc2)c2nc3ccc(Cl)cc3c(=O)n2-c2ccc(Cl)cc21` (stereo not drawn) stands 10.4%; under `O=C1c2[nH]nc(-c3ccccc3O)c2C(c2ccc(F)cc2)N1Cc1ccco1` (stereo not drawn), 13.1%; under `COc1c(C)cc(Br)cc1C(=O)Nc1cccc(-c2nc3ncccc3o2)c1`, -7.42%.
Consider `CCCc1cc(=O)oc2cc(C)cc(OCC(=O)NCc3ccncc3)c12`, for which the “hERG current change (%, negative = inhibition) at 1uM” value is reported as -48%.
Take `CC(=O)c1ccc(S(=O)(=O)N2CCN(CC(=O)Nc3ccccc3C(=O)NC3CC3)CC2)cc1`: the “hERG current change (%, negative = inhibition) at 1uM” value is reported as -43.4%.
Take `COc1cc(OC)c2nc(C)c3c(c2c1)N(c1ccc(O)cc1)CC3`: the “hERG current change (%, negative = inhibition) at 1uM” value was -57.2%.
As to `CCCN1CCC[C@@H]2Cc3nc(N)ncc3C[C@H]21.Cl`, the “hERG current change (%, negative = inhibition) at 1uM” value was determined as 8.86%.

(Values after publication PMC4336329 (PLoS ONE, 2015).)
